The text below walks through data of PubChem BioAssay (EPA / NIEHS).

Structures are written as SMILES. Several values for one entry are separate records, joined by “and”; a condition that tells them apart may be missing. Equal entries are not always repeated. Inconclusive results are not listed. Activity calls are given as the source filed them. The calls were made as follows, unless noted: active = hit-call score of the fitted dose curve at least 0.9, where 1 is the maximum; inactive = score below 0.9.

Read-out in test [1]: Monocyte Chemoattractant Protein-1 (MCP1), CCL2 (gene 6347)
Kind of test: BSK_SAg_MCP1: BioMAP Diversity Plus: SAg Assay for Monocyte Chemoattractant Protein-1 (MCP1) Biomarker Activity (AID 2283090). The conditions noted are these: primary human HUVEC with PBMC; actives raise or lower the signal. The gist of the method:
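MCP-1 levels in the endothelial–PBMC SAg co-culture were quantified by ELISA at 24 h post-dosing; both increases and decreases versus DMSO scored. Cytotoxicity monitored by SRB total protein in parallel cultures.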

Read-out in test [2]: E-selectin (Homo sapiens) (UniProt P16581)
The experiment in a line: BSK_SAg_Eselectin: BioMAP Diversity Plus: SAg Assay for Eselectin Biomarker Activity (AID 2283091). Conditions: primary human HUVEC with PBMC; actives raise or lower the signal. The essentials: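 Primary human endothelial cells and peripheral blood mononuclear cells were co-cultured and exposed to chemical for 24 hours. E-selectin levels were then quantified by ELISA, with bidirectional curve fitting normalised to DMSO controls.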

Read-out in test [3]: Monokine induced gamma interferon (MIG), CXCL9 (gene 4283)
The experiment in a line: BSK_SAg_MIG: BioMAP Diversity Plus: SAg Assay for Monokine induced gamma interferon (MIG) Biomarker Activity (AID 2283092). Conditions: primary human HUVEC with PBMC; actives raise or lower the signal. The essentials:
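ELISA readout of MIG/CXCL9; primary human umbilical vein endothelial cells co-cultured with peripheral blood mononuclear cells; 24 h post-dose; gain/loss fit vs DMSO baseline.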

Test [4] in a line: BSK_SAg_PBMCCytotoxicity: PBMC Cytotoxicity Assessment in the BioMAP Diversity Plus: SAg Assay (AID 2283093).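 Also: PBMC viability measured as Alamar Blue reduction fluorescence at 546/580 nm; fitted both ways against DMSO so a hit may be loss or gain of signal.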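 As to AC50: PBMC superantigen activated with SEB plus TSST-1 one hour after compound addition.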 The conditions noted are these: primary human HUVEC with PBMC. The gist of the method: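 HUVEC/PBMC co-culture; PBMC exposed to chemical 1 h before SEB and TSST-1 activation (20 ng/mL each), incubated 90 h, then Alamar Blue 6 h, fluorescence 546/580 nm. Bidirectional fit versus DMSO baseline.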

Read-out in test [5]: Interleukin-8 (IL8), CXCL8 (gene 3576)
Kind of test: BSK_SAg_IL8: BioMAP Diversity Plus: SAg Assay for Interleukin-8 (IL8) Biomarker Activity (AID 2283094). Conditions: primary human HUVEC with PBMC; actives raise or lower the signal. The essentials: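 Human umbilical vein endothelial cells co-cultured with PBMC, stimulated with superantigen; IL-8 measured by ELISA 24 h after chemical dosing. Bidirectional fitting versus DMSO; SRB staining in parallel cultures tracks cytotoxicity.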

Test [6] is described as follows: BSK_SAg_Proliferation: Cell Proliferation Assessment in the BioMAP Diversity Plus: SAg Assay (AID 2283095). Conditions: primary human HUVEC with PBMC. The essentials:
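Human umbilical vein endothelial cells co-cultured with PBMC; sulforhodamine B total-protein staining (0.1% SRB after 10% TCA fixation, absorbance 560 nm) at 96 h in sub-confluent culture. Fitted bidirectionally against DMSO.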

Test [7] in a line: BSK_SAg_SRB: Viability Assessment in the BioMAP Diversity Plus: SAg Assay (AID 2283096).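 Also: cells read one day after compound addition; hits may be either gain or loss of signal compared with DMSO.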 The conditions noted are these: primary human HUVEC with PBMC. The essentials: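 Human umbilical vein endothelial cells co-cultured with PBMC, read 24 h after compound dosing. Total protein measured by sulforhodamine B staining (0.1% SRB after 10% TCA fixation, absorbance 560 nm); bidirectional fit versus DMSO baseline.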

Test [8] addresses human CYP1A1, CYP1A1 (gene 1543) (UniProt P04798). The experiment in a line: NVS_ADME_hCYP1A1: NovaScreen (NVS) CYP450-related Enzyme Activity (ADME) Assay for human CYP1A1 (AID 2283100; active = hit-call score of the fitted dose curve at least 0.9, where 1 is the maximum). The essentials:
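Compounds first went through duplicate single-concentration testing at 10 uM against purified CYP1A1. Those passing a threshold such as 30% inhibition entered singleton dose-response, highest concentration 20 uM. Signal was fluorescence measured after 1 hour.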

Test [9] concerns the target human CYP1A2, CYP1A2 (gene 1544) (UniProt P05177). The experiment in a line: NVS_ADME_hCYP1A2: NovaScreen (NVS) CYP450-related Enzyme Activity (ADME) Assay for human CYP1A2 (AID 2283102; active = hit-call score of the fitted dose curve at least 0.9, where 1 is the maximum;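 as to AC50: potency for inhibition since loss of fluorescence marks reduced CYP1A2 activity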). The essentials: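 Compounds were tested at 10 uM in duplicate against recombinant CYP1A2 produced in insect cells. Enzyme activity was measured by fluorescence 0.5 h after dosing, with loss of signal versus acetonitrile control. Active compounds were re-tested in concentration series.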

Test [10] deals with Cytochrome P450 2C18 (Homo sapiens) (UniProt P33260). Kind of test: NVS_ADME_hCYP2C18: NovaScreen (NVS) CYP450-related Enzyme Activity (ADME) Assay for human CYP2C18 (AID 2283103). The essentials: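 Cell-free recombinant human CYP2C18 with fluorogenic substrate; fluorescence intensity read 0.5 h after dosing. Single-point screen at 10 uM in duplicate, then concentration-response up to 20 uM; loss of signal fitted against acetonitrile baseline.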

Test [11] concerns the target Cytochrome P450 2C19 (Homo sapiens) (UniProt P33261). Kind of test: NVS_ADME_hCYP2C19: NovaScreen (NVS) CYP450-related Enzyme Activity (ADME) Assay for human CYP2C19 (AID 2283113; active = hit-call score of the fitted dose curve at least 0.9, where 1 is the maximum;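 also: potency for inhibition seen as loss of fluorescent signal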). The essentials: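 Chemicals first screened in duplicate at 10 uM against recombinant human enzyme produced in insect cells; confirmed actives then run as concentration series. Fluorogenic substrate turnover read by fluorescence after 1 h, normalised to acetonitrile.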

Test [12] has as its target human CYP19A1, CYP19A1 (gene 1588) (UniProt P11511). The experiment in a line: NVS_ADME_hCYP19A1: NovaScreen (NVS) CYP450-related Enzyme Activity (ADME) Assay for human CYP19A1 (AID 2283098; active = hit-call score of the fitted dose curve at least 0.9, where 1 is the maximum;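 as to AC50: potency for inhibitors seen as loss of fluorescent enzyme signal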). The essentials: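 Recombinant enzyme in a cell-free format, read 0.5 h after dosing by fluorescence from a fluorogenic substrate. Loss of signal was fitted against acetonitrile as baseline. Primary screen in duplicate at 10 uM, actives then tested in concentration series.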

The target of test [13] is human CYP2A6, CYP2A6 (gene 1548) (UniProt P11509). The experiment in a line: NVS_ADME_hCYP2A6: NovaScreen (NVS) CYP450-related Enzyme Activity (ADME) Assay for human CYP2A6 (AID 2283099; active = hit-call score of the fitted dose curve at least 0.9, where 1 is the maximum). The gist of the method: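 Recombinant human CYP2A6 from insect cells was incubated with chemical for 0.5 h and activity read by fluorescence. Single-concentration duplicates at 10 uM preceded concentration-response testing to 20 uM, with activity referenced to acetonitrile.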

The target in test [14] is human CYP2B6, CYP2B6 (gene 1555) (UniProt P20813). Kind of test: NVS_ADME_hCYP2B6: NovaScreen (NVS) CYP450-related Enzyme Activity (ADME) Assay for human CYP2B6 (AID 2283101; active = hit-call score of the fitted dose curve at least 0.9, where 1 is the maximum). The essentials: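 Fluorescence-based enzyme activity of recombinant human CYP2B6, measured 1 h post-dose against acetonitrile vehicle baseline. Screened at a single concentration of 10 uM in duplicate before concentration-response follow-up.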

The target of test [15] is human CYP2J2, CYP2J2 (gene 1573) (UniProt P51589). Kind of test: NVS_ADME_hCYP2J2: NovaScreen (NVS) CYP450-related Enzyme Activity (ADME) Assay for human CYP2J2 (AID 2283106; active = hit-call score of the fitted dose curve at least 0.9, where 1 is the maximum). The essentials: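 Cell-free assay of recombinant CYP2J2 with a fluorogenic substrate, read 1 h after dosing; loss of signal versus acetonitrile. Primary screen at 10 uM in duplicate, then concentration-response up to 20 uM for chemicals passing threshold (e.g., 30% inhibition).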

For test [16], the target named is human CYP2D6, CYP2D6 (gene 1565) (UniProt P10635). The experiment in a line: NVS_ADME_hCYP2D6: NovaScreen (NVS) CYP450-related Enzyme Activity (ADME) Assay for human CYP2D6 (AID 2283107; active = hit-call score of the fitted dose curve at least 0.9, where 1 is the maximum). The essentials:
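Compounds were first tested in duplicate at 10 uM against recombinant enzyme produced in insect cells, with substrate turnover measured by fluorescence after 1 hour. Decreased signal, referenced to acetonitrile vehicle, was taken as reduced enzyme activity. Active chemicals went on to concentration-response testing.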

In test [17] the target is human CYP2C9, CYP2C9 (gene 1559) (UniProt P11712). The experiment in a line: NVS_ADME_hCYP2C9: NovaScreen (NVS) CYP450-related Enzyme Activity (ADME) Assay for human CYP2C9 (AID 2283108; active = hit-call score of the fitted dose curve at least 0.9, where 1 is the maximum). The essentials:
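Recombinant human CYP2C9 expressed in SF9 cells, fluorogenic substrate, fluorescence read 0.75 h after dosing. Chemicals first run in duplicate at 10 uM, with actives followed in concentration series; loss of signal versus acetonitrile baseline.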

The target in test [18] is human CYP2C8, CYP2C8 (gene 1558) (UniProt P10632). Kind of test: NVS_ADME_hCYP2C8: NovaScreen (NVS) CYP450-related Enzyme Activity (ADME) Assay for human CYP2C8 (AID 2283104). The essentials:
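Recombinant human CYP2C8 with fluorogenic substrate, 0.5 h, fluorescence intensity; signal loss fitted versus acetonitrile. Screened in duplicate at 10 uM, then actives run in concentration-response up to 20 uM.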

Test [19] addresses Cytochrome P450 3A4 (Homo sapiens) (UniProt P08684). The experiment in a line: NVS_ADME_hCYP3A4: NovaScreen (NVS) CYP450-related Enzyme Activity (ADME) Assay for human CYP3A4 (AID 2283110; active = hit-call score of the fitted dose curve at least 0.9, where 1 is the maximum). The essentials: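 Cell-free recombinant enzyme expressed in insect cells; fluorescent substrate turnover read after 0.33 h, acetonitrile as negative control. Primary screen in duplicate at 10 uM, actives then tested in concentration series.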

The AC50 is the concentration at which the activity in the assay is half-maximal.

E-selectin (Homo sapiens), sequence (P16581 whole entry, looked up): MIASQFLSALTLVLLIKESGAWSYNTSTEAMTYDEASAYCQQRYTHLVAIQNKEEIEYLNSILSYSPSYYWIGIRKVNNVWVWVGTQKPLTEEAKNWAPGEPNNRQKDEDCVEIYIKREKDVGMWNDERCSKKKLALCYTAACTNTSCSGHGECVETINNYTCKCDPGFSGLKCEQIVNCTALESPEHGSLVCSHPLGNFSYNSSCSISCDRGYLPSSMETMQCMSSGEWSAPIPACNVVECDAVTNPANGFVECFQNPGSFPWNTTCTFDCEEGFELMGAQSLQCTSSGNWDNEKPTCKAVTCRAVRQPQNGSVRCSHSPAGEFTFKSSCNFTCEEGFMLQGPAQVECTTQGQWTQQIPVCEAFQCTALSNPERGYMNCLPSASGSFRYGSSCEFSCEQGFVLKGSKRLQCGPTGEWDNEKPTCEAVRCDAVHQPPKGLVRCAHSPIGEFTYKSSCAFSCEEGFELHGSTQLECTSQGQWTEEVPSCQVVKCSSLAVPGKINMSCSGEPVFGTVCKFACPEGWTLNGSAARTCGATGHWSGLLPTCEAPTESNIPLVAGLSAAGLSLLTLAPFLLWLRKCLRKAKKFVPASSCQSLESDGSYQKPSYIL
Cytochrome P450 2C18 (Homo sapiens), sequence (P33260 whole entry, looked up): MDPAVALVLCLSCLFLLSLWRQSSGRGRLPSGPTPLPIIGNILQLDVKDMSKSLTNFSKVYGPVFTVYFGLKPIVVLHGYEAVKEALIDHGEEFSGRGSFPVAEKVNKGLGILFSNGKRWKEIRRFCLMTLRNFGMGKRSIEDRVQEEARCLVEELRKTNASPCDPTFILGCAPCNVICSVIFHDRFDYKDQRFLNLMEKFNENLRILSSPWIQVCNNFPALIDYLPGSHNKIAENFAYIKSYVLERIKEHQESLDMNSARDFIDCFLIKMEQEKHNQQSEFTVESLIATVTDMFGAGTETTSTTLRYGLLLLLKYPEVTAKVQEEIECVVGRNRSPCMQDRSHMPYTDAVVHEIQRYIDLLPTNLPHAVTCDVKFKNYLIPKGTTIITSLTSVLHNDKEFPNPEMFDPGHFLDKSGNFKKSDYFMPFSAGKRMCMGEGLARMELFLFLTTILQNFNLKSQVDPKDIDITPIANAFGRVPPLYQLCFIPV
human CYP1A1, CYP1A1 (gene 1543), sequence (P04798 whole entry, looked up): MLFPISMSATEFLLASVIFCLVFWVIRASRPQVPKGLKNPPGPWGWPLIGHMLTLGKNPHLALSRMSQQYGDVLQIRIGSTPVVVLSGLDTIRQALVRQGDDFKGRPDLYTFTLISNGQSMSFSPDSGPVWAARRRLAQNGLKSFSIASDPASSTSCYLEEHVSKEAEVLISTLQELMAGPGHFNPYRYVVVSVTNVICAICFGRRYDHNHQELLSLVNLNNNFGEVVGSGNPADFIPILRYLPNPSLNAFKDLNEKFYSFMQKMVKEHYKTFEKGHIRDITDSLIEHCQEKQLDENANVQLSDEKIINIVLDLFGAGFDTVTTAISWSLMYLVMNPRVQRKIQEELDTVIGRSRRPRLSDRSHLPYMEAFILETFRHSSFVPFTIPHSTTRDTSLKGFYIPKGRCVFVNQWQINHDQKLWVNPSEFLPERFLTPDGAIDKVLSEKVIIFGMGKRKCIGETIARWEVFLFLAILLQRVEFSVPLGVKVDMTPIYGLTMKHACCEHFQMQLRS
human CYP2B6, CYP2B6 (gene 1555), sequence (P20813 whole entry, looked up): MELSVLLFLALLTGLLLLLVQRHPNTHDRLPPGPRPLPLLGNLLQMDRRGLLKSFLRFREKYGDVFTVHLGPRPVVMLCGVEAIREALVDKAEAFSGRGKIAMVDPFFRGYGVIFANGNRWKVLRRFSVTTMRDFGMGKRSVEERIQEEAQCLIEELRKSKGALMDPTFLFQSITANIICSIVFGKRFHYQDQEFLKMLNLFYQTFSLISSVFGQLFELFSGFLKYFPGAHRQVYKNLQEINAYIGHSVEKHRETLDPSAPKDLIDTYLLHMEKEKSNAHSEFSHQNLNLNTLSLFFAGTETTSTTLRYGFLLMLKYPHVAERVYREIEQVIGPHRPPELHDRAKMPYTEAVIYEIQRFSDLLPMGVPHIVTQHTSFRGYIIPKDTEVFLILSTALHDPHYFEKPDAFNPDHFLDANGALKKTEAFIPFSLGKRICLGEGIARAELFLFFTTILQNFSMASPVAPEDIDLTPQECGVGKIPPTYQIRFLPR
human CYP1A2, CYP1A2 (gene 1544), sequence (P05177 whole entry, looked up): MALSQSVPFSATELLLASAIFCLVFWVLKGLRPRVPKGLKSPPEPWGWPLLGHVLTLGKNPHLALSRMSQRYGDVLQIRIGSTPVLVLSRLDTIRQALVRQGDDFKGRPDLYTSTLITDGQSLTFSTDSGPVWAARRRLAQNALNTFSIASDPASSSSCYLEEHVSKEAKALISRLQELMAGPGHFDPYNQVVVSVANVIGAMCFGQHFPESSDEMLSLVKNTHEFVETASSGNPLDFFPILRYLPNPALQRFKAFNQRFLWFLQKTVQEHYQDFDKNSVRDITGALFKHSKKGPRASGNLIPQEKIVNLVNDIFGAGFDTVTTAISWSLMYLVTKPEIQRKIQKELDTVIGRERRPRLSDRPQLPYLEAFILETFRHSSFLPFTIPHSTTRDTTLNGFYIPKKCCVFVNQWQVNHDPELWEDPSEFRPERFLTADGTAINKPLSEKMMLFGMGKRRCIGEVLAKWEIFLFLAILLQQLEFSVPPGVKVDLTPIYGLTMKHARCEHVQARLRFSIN
human CYP19A1, CYP19A1 (gene 1588), sequence (P11511 whole entry, looked up): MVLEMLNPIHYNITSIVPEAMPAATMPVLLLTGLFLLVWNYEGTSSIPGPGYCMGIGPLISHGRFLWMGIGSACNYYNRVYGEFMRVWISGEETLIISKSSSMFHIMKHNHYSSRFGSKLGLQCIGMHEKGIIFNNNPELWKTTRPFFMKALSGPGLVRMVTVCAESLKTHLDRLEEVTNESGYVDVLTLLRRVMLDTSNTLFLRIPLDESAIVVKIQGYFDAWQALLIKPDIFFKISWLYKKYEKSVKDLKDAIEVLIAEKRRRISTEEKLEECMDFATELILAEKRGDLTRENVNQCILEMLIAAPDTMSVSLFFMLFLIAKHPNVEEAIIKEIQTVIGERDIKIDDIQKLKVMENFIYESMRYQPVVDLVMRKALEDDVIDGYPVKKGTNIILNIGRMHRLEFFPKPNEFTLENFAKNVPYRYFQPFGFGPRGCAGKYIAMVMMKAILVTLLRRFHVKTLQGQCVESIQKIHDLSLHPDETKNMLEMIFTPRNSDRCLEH
human CYP2J2, CYP2J2 (gene 1573), sequence (P51589 whole entry, looked up): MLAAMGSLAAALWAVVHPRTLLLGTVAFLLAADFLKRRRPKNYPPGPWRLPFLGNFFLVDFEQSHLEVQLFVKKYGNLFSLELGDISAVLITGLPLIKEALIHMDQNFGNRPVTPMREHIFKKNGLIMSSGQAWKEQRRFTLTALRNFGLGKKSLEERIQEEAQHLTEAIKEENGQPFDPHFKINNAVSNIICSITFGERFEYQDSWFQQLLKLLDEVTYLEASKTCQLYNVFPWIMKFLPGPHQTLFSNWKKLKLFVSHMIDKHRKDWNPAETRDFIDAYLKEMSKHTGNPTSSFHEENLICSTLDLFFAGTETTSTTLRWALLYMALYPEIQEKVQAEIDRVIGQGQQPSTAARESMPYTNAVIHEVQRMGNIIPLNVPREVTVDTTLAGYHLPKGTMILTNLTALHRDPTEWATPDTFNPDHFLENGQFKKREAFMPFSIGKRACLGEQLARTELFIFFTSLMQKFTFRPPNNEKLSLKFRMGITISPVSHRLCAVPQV
human CYP2C9, CYP2C9 (gene 1559), sequence (P11712 whole entry, looked up): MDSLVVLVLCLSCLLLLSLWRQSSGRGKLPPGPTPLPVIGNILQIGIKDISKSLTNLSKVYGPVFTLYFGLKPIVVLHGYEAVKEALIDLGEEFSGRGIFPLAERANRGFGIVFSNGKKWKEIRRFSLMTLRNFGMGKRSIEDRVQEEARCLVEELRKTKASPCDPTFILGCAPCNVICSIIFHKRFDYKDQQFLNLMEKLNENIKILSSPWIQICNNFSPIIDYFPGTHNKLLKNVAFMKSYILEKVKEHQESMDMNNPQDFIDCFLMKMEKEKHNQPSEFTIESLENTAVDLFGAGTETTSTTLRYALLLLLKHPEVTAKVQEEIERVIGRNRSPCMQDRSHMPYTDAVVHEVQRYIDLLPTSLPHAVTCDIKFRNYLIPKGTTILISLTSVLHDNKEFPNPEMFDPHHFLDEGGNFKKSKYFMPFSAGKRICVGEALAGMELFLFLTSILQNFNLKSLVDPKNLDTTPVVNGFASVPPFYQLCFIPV
human CYP2D6, CYP2D6 (gene 1565), sequence (P10635 whole entry, looked up): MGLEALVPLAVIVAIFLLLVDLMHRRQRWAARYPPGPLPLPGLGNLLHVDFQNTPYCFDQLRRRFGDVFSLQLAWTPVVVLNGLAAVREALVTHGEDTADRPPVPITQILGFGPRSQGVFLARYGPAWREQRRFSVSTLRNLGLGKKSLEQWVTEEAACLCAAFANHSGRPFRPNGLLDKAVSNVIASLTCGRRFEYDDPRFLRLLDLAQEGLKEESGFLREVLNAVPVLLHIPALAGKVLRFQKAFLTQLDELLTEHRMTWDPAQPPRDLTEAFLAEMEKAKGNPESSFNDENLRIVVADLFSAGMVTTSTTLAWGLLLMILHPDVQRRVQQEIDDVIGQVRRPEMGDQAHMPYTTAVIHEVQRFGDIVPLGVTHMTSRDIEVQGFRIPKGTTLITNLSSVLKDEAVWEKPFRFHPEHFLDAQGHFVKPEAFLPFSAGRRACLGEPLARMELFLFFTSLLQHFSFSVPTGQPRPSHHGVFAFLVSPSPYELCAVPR

With `COP(=S)(OC)Oc1nc(Cl)c(Cl)cc1Cl`, the outcome in test [1], in [3], in test [4], in test [5], in test [7] and in [8] was inactive. Besides, the call in [9] and in test [10] was inactive. Moreover, the AC50 in [2] is 32 µM (active); in test [6] it was 20 µM (active); in test [11], 10 µM (active).

On to `COc1cnc(OC)n2nc(NS(=O)(=O)c3c(OCC(F)F)cccc3C(F)(F)F)nc12`, for which the outcome in [1], in test [2], in test [3], in [4], in test [5] and in test [6] was inactive.

As for `CC(C)(C)c1ccc(CSc2cnn(C(C)(C)C)c(=O)c2Cl)cc1`, the AC50 in test [1] is 1.11 µM (active); in [2], 0.148 µM (active); in [4], 97.5 nM (active); in test [5] it was 453 nM (active); in test [6] it was 6.61 µM (active). The outcome in [3] was inactive.

Take `CCOP(=S)(OCC)SCn1c(=O)oc2cc(Cl)ccc21`: the half-maximal activity concentration (AC50) in test [1] is 28.4 µM (active); in test [2], 29.4 µM (active); in [5], 26800 nM (active); in test [6], 29 µM (active); in [7], 31.9 µM (active); in test [13], 683 nM (active). Further, the AC50 in [8] is 513 nM (active); in test [14], 1.25 µM (active); in [9], 2 µM (active); in test [10] it was 1.46 µM (active); in [16], 2.8 µM (active); in [17], 1.8 µM (active). In addition, in test [11], the concentration at half-maximal activity (AC50) was 0.215 µM (active). The outcome in test [3], in [4], in [12] and in test [15] was inactive.

Take `COc1nc(NC(C)C)nc(NC(C)C)n1`: the outcome in test [1], in [2], in test [3], in test [4], in test [5] and in test [6] was inactive.

Take `Oc1ccccc1-c1ccccc1`: the outcome in test [1], in [2], in [3], in [4], in [5] and in test [6] was inactive. For the same compound, the result in test [7] was inactive. For the same compound, the AC50 in test [12] was 4.05 µM (active).

Regarding `CCCN(CCC)c1c([N+](=O)[O-])cc(S(N)(=O)=O)cc1[N+](=O)[O-]`, the AC50 is 34.8 µM (active) [middle of 4 runs] in [1]; 33.1 µM (active) and 31.4 µM (active) and 30 µM (active) in [2]; 39.5 µM (active) [middle of 4 runs] in [3]; 30.7 µM (active) [middle of 4 runs] in [4]; 39.7 µM (active) [middle of 4 runs] in test [5]; 30.2 µM (active) [middle of 4 runs] in [6]. In addition, the AC50 in test [7] was 32.3 µM (active) [middle of 4 runs]; in test [10] it was 2.71 µM (active); in [18], 4.89 µM (active); in test [11], 1.34 µM (active) [middle of 4 runs]. In addition, the outcome in [14] and in test [19] was inactive.
